USP17 inh – inhibitors of human USP17 deubiquitinase | Ubiquitin carboxyl-terminal hydrolase 17-like protein 5 (Homo sapiens), A8MUK1 | purified USP17, Ub-rhodamine cleavage fluorescence, 3 h | inhibition, % at 50 µM | 47,000 compounds, 6.5% hits | AID 1645855, 2021
USP28 block – inhibitors of human USP28 deubiquitinase. 47,000 compounds, 3% hits. AID 1645857, 2021. purified USP28, Ub-rhodamine cleavage fluorescence, 30 min. inhibition, % at 25 µM. Ubiquitin carboxyl-terminal hydrolase 28 (Homo sapiens), Q96RU2
USP8 inh – inhibitors of human USP8 deubiquitinase | AID 1645853, 2021 | 47,000 compounds, 4.2% hits | inhibition, % at 20 µM | purified USP8, Ub-rhodamine cleavage fluorescence, 30 min
USP30 block – inhibitors of human USP30 deubiquitinase; Ubiquitin carboxyl-terminal hydrolase 30 (Homo sapiens), Q70CQ3; purified USP30, Ub-rhodamine cleavage fluorescence; inhibition, % at 25 µM; 47,000 compounds, 5.3% hits; AID 1645860, 2021
Starred values were filed as active, the others as inactive; . = no result given. This is a sample that favours compounds with a hit; in the whole collection about 14% have one here. Rule as the data show it: active = inhibition above about 30%; inactive = the rest.

SMILES	USP17 inh	USP28 block	USP8 inh	USP30 block
Cc1ccc(NC(=O)CSc2nnc(-c3ccncc3)o2)cc1C	10.7	14.0	1.2	21.1
O=C1c2ccccc2-n2c1nc1ccccc1c2=O	50.1*	-7.2	21.5	-12.0
O=C(Nc1ccc(S(=O)(=O)N2CCCCC2)cc1)c1cc([N+](=O)[O-])ccc1N1CCOCC1	0.7	15.9	-37.1	20.9
COc1ccc(NC(=O)Cn2cc(C(=O)c3ccc(F)cc3)c(=O)c3cc(C)ccc32)cc1	75.5*	14.0	22.9	31.7*
Cc1ccc(S(=O)(=O)N2CCN(C(=O)CN3CCc4ccccc43)CC2)c(C)c1	25.5	9.9	16.4	4.5
CC(C)OCCCn1c(=O)c2ccccc2n2c(CCC(=O)NCc3ccccn3)nnc12	0.5	-2.7	-0.4	-4.2
Cc1ccccc1NC(=O)c1nc(-c2cn(Cc3ccc(F)cc3)nn2)no1	78.5*	12.0	95.4*	9.1
CC(=O)Nc1ccc(S(=O)(=O)NCc2ccc(C(=O)NCc3ccccc3Cl)cc2)cc1	-5.8	-0.5	-6.5	-5.8
CC(=O)N1CCc2cc(CNC(=O)Nc3cc(C)ccc3C)ccc21	43.2*	13.1	-1.3	66.6*
Cc1[nH]c2ccccc2c1C(c1ccccc1F)c1c(C)[nH]c2ccccc12	-7.5	-33.4	14.3	-187.7
O=C(CCc1c[nH]c2ccccc12)Nc1ccc(Br)cc1F	14.3	42.3*	18.3	17.3
Cc1c(CC(=O)Nc2nn[nH]n2)c(=O)oc2cc3c(cc12)CCC1(CCCCC1)O3	-0.1	20.7	-253.1	57.5*
C[C@H](NC(=O)Cc1ccccc1F)c1nc2cc(-c3ccccc3F)ncn2n1	42.5*	37.3*	39.1*	63.9*
COc1ccc(-c2noc(-c3ccc(N4CCC5(CC4)OCCO5)nc3)n2)cc1	14.7	9.0	17.3	34.0*
N=C1C(c2nc3ccccc3s2)=C(O)CN1Cc1ccc(F)cc1	50.7*	-19.4	33.3*	17.7
O=C(Nc1cnc(-c2cccc(Cl)c2)nc1)C1CCC1	10.4	14.1	30.0*	21.7
O=C(O)c1c(CNC2CC2)c2ccccc2n1Cc1ccccc1	-13.8	0.0	-19.7	-10.3
COc1ccc(CNC(=O)CCCc2nnc3c(=O)n(-c4cc(C)cc(C)c4)ccn23)cc1	39.0*	9.2	77.8*	-1.4
O=C(Cc1ccc(Cl)cc1)Nc1ccc2nn(-c3ccc(F)cc3)nc2c1	44.8*	.	3.0	.
COc1ccccc1NC(=O)Cn1cc(C(=O)c2ccc(C)cc2)c(=O)c2cc(Cl)ccc21	60.5*	2.4	2.4	24.9
COc1cc(C)c2c(=O)c3c(oc2c1)C(=O)c1c(O)c(OC)cc(O)c1C3=O	71.0*	34.9*	-6.6	-30.2
Cc1ccc(NC(=O)CSc2ccc(N3CCOCC3)nn2)c(C)c1	-8.5	-16.5	-23.0	-5.7
CCN(c1ccccc1)S(=O)(=O)c1ccc(C(=O)Nc2cccc(NC(C)=O)c2)cc1	-15.8	-8.3	-9.2	-25.0
CC(C)CNc1nc2c(cc1C(=O)N1CCCC1)CCN(c1ncccn1)CC2	-34.6	.	-0.3	.
Cc1cc(C)n2c(Nc3ccccc3)c(-c3cccs3)nc2n1	-20.3	4.6	-15.1	-6.1
CCCn1c(=O)c2sccc2n2c(CCC(=O)NC3CCCC3)nnc12	9.1	11.5	4.5	14.6
COc1cccc(NC(=O)Cn2cnc3c(cnn3C(C)(C)C)c2=O)c1	-7.1	30.2*	-5.6	-19.2
CC1CCN(Cc2ccccc2)Cc2nc3ccccc3n21 (stereo not given)	-4.9	-2.0	4.7	-5.0
O=C(NCc1cnn2ccccc12)c1ccc2c(c1)OCO2	-9.6	-1.8	-7.2	-5.8
CCc1ccc(NC(=O)CN=C2NS(=O)(=O)C(c3ccc(CC)cc3)=C2C)cc1	57.7*	22.3	1.2	23.1
